# Source: PubChem
# NR5A2 inv ag – inverse agonists of human LRH-1 (NR5A2); inhibition, % at 3.6 µM; actives 0.13% (n = 360,000); HEK293T StAR-luciferase reporter, LRH-1 transfected, 24 h; AID 602396; O00482;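 active means inhibition above the mean inhibition of all tested compounds plus 3 SD, cut at about 73% in these data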;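 further: 0% = DMSO wells and 100% = reporter-only cells lacking LRH-1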
# Gli-Sufu antag – blocks Gli-Sufu signaling in a luciferase reporter; Sufu-KO-LIGHT fibroblasts, Gli luciferase reporter luminescence; inhibition, % at 5 µM; actives 0.74% (n = 340,000);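 active means inhibition above about 55%, limit read from the data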;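 further: 0% = DMSO-treated cells and 100% = wells with medium but no cells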
# NCOA3 inh – inhibitors of human steroid receptor coactivator 3 (SRC3); Q9Y6Q9; HEK293 GAL4-SRC3 luciferase reporter, luminescence; inhibition, % at 3.6 µM; actives 0.17% (n = 360,000);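 active means inhibition above a per-campaign cutoff, the mean of all compounds plus 3 SD, cut at about 60% in these data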;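 further: 0% = DMSO-treated cells and 100% = gossypol-treated cells at 36 µM; higher means less SRC3-driven luciferase light from the GAL4 reporter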
# NR2F2 inh – inhibitors of human COUP-TFII (NR2F2). HEK293T NGFI-A luciferase reporter, luminescence. P24468. AID 686940. actives 0.7% (n = 370,000). inhibition, % at 8.6 µM;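 active means inhibition above a per-plate cutoff, mean inhibition of test wells between control levels plus 3 SD, cut at about 38% in these data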;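 further: cells cotransfected with COUP-TFII expression vector driving the NGFI-A reporter; 0% = median of COUP-TF2 test wells and 100% = reporter-only cells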
# NCOA1 inh – human NCOA1 inhibition. Q15788. HEK293 GAL4-SRC1 luciferase reporter, luminescence. inhibition, % at 3.6 µM. actives 0.12% (n = 360,000);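 active means inhibition above the campaign mean plus 3 SD, with each screening campaign given its own cutoff, cut at about 60% in these data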;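 further: 0% = DMSO treated cells and 100% = gossypol at 36 µM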
# NCOA2 inhibitor – inhibits human steroid receptor coactivator 2; Q15596; HEK293 GAL4-SRC2 luciferase reporter, luminescence; inhibition, % at 9 µM; actives 0.17% (n = 370,000);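 active means inhibition above the mean inhibition of all tested compounds plus 3 SD, set per campaign, cut at about 52% in these data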;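 further: 0% = DMSO treated cells and 100% = cells given Gossypol at 36 µM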
# Gli-Sufu confirm – Gli-SUFU antagonism confirmation, single concentration; shares compounds with Gli-Sufu antag; Sufu-KO-LIGHT cells, Gli luciferase reporter, luminescence; inhibition, % at 5 µM; actives 40% (n = 2,500); AID 602428;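 active means mean inhibition at 5 µM reaching about 45%, limit read from the data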;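 further: plate controls were DMSO-treated cells for no effect and wells lacking cells for full effect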
# Gli cytotox – counter-screen for Gli-SUFU antagonists: cytotoxicity | shares compounds with Gli-Sufu antag | Sufu-KO-LIGHT cells cytotoxicity, ATP luminescence | cytotoxicity, % at 5 µM | actives 32% (n = 2,500);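 active means mean cytotoxicity at 5 µM above about 25%, limit read from the data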;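 further: cells exposed to compound overnight for roughly 16 to 18 hours; plate controls were DMSO wells with cells for no effect and medium without cells for full effect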
# Wnt3a counter – inhibits Wnt3a reporter, counter-screen for Gli-SUFU antagonists; shares compounds with Gli-Sufu antag; Wnt-LIGHT cells, Wnt3a-driven luciferase reporter, luminescence; inhibition, % at 6.25 µM; actives 20% (n = 2,500); AID 651995;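 active means mean inhibition above about 25%, limit read from the data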
# * = called active by the depositor; · = no result given. This is a sample that favours compounds with a hit; in the whole collection about 1.3% have one here.
SMILES,NR5A2 inv ag,Gli-Sufu antag,NCOA3 inh,NR2F2 inh,NCOA1 inh,NCOA2 inhibitor,Gli-Sufu confirm,Gli cytotox,Wnt3a counter
COc1cccc2c1C(CCCC(=O)O)CCC2 (stereo unspecified),19,1,4,-13,5,4,·,·,·
O=c1c2ccccc2c2ccccc2c(=O)n1Cc1cccnc1,-10,59*,-10,-5,6,1,7,11,-6
Cc1nc2nc(-c3cccs3)cn2nc1C,-46,53,-18,-53,-53,-79,-64,12,-27
C#CCN(C[C@@H]1[C@@H](OC(=O)NCc2ccccc2F)[C@@H](OC(=O)NCc2ccccc2F)Cn2c(=O)n(CCCCCC)c(=O)n21)S(=O)(=O)c1ccc(C)cc1,16,·,-7,1,-2,0,·,·,·
CCOC(=O)N1CCN(C(=O)C[C@H]2C[C@@]3(C(=O)OC)C(=C[C@H](COCc4ccccc4)O[C@@H]3C)N(CCc3ccc(OC)c(OC)c3)C2=O)CC1,·,·,·,-10,·,-20,·,·,·
C=CCNc1cccc2c1S(=O)(=O)N[C@@H](C)CO2,·,·,·,-15,·,-3,·,·,·
C=CCNC(=O)c1ccccc1NC(=O)C1CCN(S(=O)(=O)c2ccc(SC)cc2)CC1,8,66*,14,-6,-11,3,10,5,-43
COc1cccc(-c2nc(NCCN3CCOCC3)c3ccccc3n2)c1O,29,98*,13,2,1,-63,31,20,-70
Nn1c(SCc2cccc3ccccc23)nnc1-c1cc(-c2ccc(F)cc2)n[nH]1,·,·,·,-2,·,3,·,·,·
Cc1nnc(SCC(=O)N2CCCC2)n1-c1ccc(F)cc1,-8,0,15,7,-15,-2,·,·,·
CN(C)CCNc1cccc2sc3ccc(O)cc3c(=O)c12,29,·,21,-22,8,-87,·,·,·
O=C(CSc1nnc(-c2ccccc2)n1-c1ccccc1)NN=Cc1ccc(-c2ccccc2)cc1,·,·,·,2,·,4,·,·,·
CCOCC(=O)NC(=O)N1C[C@H]2CON(C)[C@H]2C[C@H]1c1ccc(OC)cc1,·,·,·,-4,·,23,·,·,·
O=C1C=C(c2ccc3cc[nH]c3c2)C[C@@H](c2ccc3c(c2)OCO3)C1,13,59*,9,·,-13,·,32,14,-59
Cc1cc(C)nc(NN2C(=O)/C(=C/c3ccc(O)cc3)SC2=S)n1,-2,56*,-16,·,-53,·,32,6,21
COc1cc(OC)c(/C=N/NC(=O)COc2cccc3cccnc23)c(OC)c1,-8,56*,-13,-1,-4,-30,13,-11,8
NS(=O)(=O)c1ccc(NC(=O)CSC2=NC(=O)C(c3ccccc3)C(=O)N2)cc1 (stereo unspecified),-3,88*,2,16,-19,-49,9,2,-11
Cc1ccc(OCc2cc(C(=O)NC3CCCCC3)no2)cn1,26,57*,12,31,1,31,27,17,-13
CCc1ccc(S(=O)(=O)/N=C2\C=C(Nc3cccc(C(=O)O)c3)C(=O)c3ccccc32)cc1,-20,-18,-30,-11,-21,-32,·,·,·
COc1ccc(CNC2CCN(Cc3ccccc3)CC2)cc1,-13,58*,1,-19,3,-8,18,8,-9
CC[n+]1c(/C=C/N(C)c2ccccc2)oc2ccc(Cl)cc21,12,79*,17,-2,11,7,83*,27*,39*
COc1ccc2c(c1OC)CN1CCc3cc4c(cc3[C@@H]1[C@@H]2O)OCO4,-17,10,-38,·,-14,·,·,·,·
